# Screening data from PubChem.
# An excerpt weighted towards active compounds, which were near 3.8% of everything screened.
# ATXN viability: cell viability loss in ATXN counter-screen; AID 651635; actives 0.49% (n = 400,000); S2 cells (HEK-293 line with an ATXN2-luciferase reporter) viability, CellTiter-Fluor protease fluorescence, 24 h; Potency, µM (series often up to 56.7 µM), hits mostly cytotoxic; also: nearly all actives have a fitted effect of over 40% in size
# ATXN2 expr inh: reduces ATXN2 reporter expression in HEK-293 cells; actives 0.72% (n = 360,000); Potency, µM (doses to about 57 µM), for the others: top-dose activity change, negative = inhibition, usual class: inhibitors; HEK-293 ATXN2-luciferase reporter, luminescence, 24 h; AID 1745845; also: % is scaled to controls: 0 for no effect and ±100 for the full control effect; nearly all actives have a fitted effect of over 55% in size
#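 ATXN2-luciferase reporter cells (luciferase flanked by upstream and downstream ATXN2 gene portions) were treated 24 h at 37 °C with compounds at up to 57 uM. SteadyGlo luminescence gave expression; GF-AFC fluorescence gave viability.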
# HT1080 IDH1KD tx: HT-1080 IDH1 knockdown cell toxicity (counter line). HT-1080 IDH1 knockdown viability, ATP luminescence, 48 h. Potency, µM (titrated, usually from 46.1 µM), inactives show top-dose activity, negative = toxicity, hits mostly cytotoxic. actives 2% (n = 360,000);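 also: 0% = DMSO wells and -100% = cell-free medium wells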
#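 Knockdown cells (IDH1KD HT-1080) received compounds 2 h after plating at 750 cells/well and were kept 48 h at 37 °C in 5% FBS RPMI. A CellTiter-Glo luminescence read gave % activity for curve fitting.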
# TGFb SMAD3 inh: TGF-b pathway inhibition | actives 1.2% (n = 410,000) | Potency, µM (titrated, usually from 46.1 µM), for inactives: at the top dose activity, negative = inhibition, usual class: inhibitors | AID 588855 | HepG2 CAGA-GFP TGF-b/SMAD3 reporter, GFP fluorescence, 18 h; TGF-beta stimulated, 500 pg/mL final; also: % is scaled to controls: 0 for no effect and ±100 for the full control effect; nearly all actives have a fitted effect of over 65% in size
#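 TGF-beta reporter screen: HEPG2 CAGA-GFP, 1% FBS, 500 pg/mL TGF-beta final, 18 h; per-cell GFP summed per well; curves fitted and categorized by class.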
# HepG2 viability: counter-screen for TGF-b inhibitors: cytotoxicity in HepG2 cells | actives 0.76% (n = 410,000) | Potency, µM (doses to about 46.1 µM), for inactives: at the highest dose activity change, negative = cytotoxicity, hits mostly cytotoxic | AID 588856 | HepG2 CAGA-GFP viability, ATP luminescence, 18 h
#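 HepG2 CAGA-GFP cells (1000/well, DMEM with 1% FBS) received compound, then TGF-beta at 500 pg/mL final, and were incubated 18 hours at 37 degrees C. Viability was read by CellTiter-Glo luminescence. Media-only wells were set as complete cell-killing and DMSO as no toxicity.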
# HT1080NT lethal: kills 2HG-producing HT-1080-NT fibrosarcoma cells; Potency, µM (highest dose often 46.1 µM), without a hit: at the top dose activity, negative = less viability, usual class: cytotoxic; actives 1.6% (n = 360,000); HT-1080-NT fibrosarcoma viability, CellTiter-Glo ATP luminescence, 48 h; AID 686970;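 also: NT is the 2HG producing partner of a matched IDH1 knockdown line; 0% = DMSO-treated cells and -100% = media-only wells without cells; nearly all actives have a fitted effect of over 55% in size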
#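 Toxicity toward the 2HG-producing NT line was scored as %Activity, normalised to DMSO and no-cell wells, from CellTiter-Glo luminescence after 48 hours' treatment.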
# * hit, by the source's call; i = inactive; ? = inconclusive; · = not tested or not shown; [ ] = dose if it differs, or a comment. Calls follow the shape of the dose curve; as a rule, active = well fitted curve in the direction sought with a large enough effect; inconclusive = small, poorly fitted or top-dose-only effect, or another doubt; inactive = no such curve, though single readings can be large; an effect the other way counts as inactive or inconclusive. Potency is read from the fitted curve at half-maximal effect.
SMILES,ATXN viability,ATXN2 expr inh,HT1080 IDH1KD tx,TGFb SMAD3 inh,HepG2 viability,HT1080NT lethal
NC(=O)c1cc([N+](=O)[O-])c(Cl)cc1NCc1ccccn1,?,-36%,-3%,-15%,3%,2%
CC(C)CC[n+]1ccccc1/C=C/c1ccc(N(C)C)cc1,?,?,23µM*,33%,-22%,?
Cn1cc(C2NC(=O)c3ccccc3N2)c2ccccc21 (stereo unspecified),?,11%,8.2µM*,-12%,1%,4.6µM*
COc1cc2sc(-c3ccccc3OC)c(-c3ccc(OCCN4CCCCC4)cc3)c2cc1OC,25µM*,?,?,?,16µM*,?
Cc1c(CCOC(=O)C23CC4(C)CC(C)(CC(C)(C4)C2)C3)sc[n+]1CC(=O)c1ccccc1,i,-20%,?,10µM*,20µM*,?
O=C(NCCCO)C(=O)Nc1ccc2c(c1)N(S(=O)(=O)c1cccs1)CCC2,i,9%,5%,18%,-20%,1%
COc1ccc(-c2cnc3c(NC=O)cc(-c4ccc(F)cc4)cn23)cc1OC,?,-5%,?,?,2%,?
CCOc1ccc(C(=O)NC(=S)Nc2cccc(S(=O)(=O)NC3=NCCC3)c2)cc1,i,·,1µM*,-27%,9%,0.46µM*
COc1cccc2c1C(=O)c1c(O)c3c(c(O)c1C2=O)CC(O)(C(=O)CO)CC3OC1CC(N(C)C)C(O)C(C)O1 (stereo unspecified),·,?,0.41µM*,0.79µM*,2%,?
O=C(N/C=N/OCc1ccc(Cl)cc1Cl)NOCc1c(Cl)cccc1Cl,i,?,16µM*,-16%,18µM*,16µM*
CC(=NNC(=S)N1CC2CCC(CC2)C1)c1cnccn1,?,?,?,3.2µM*,-49%,?
O=C(c1ccc(S(=O)(=O)c2cccc(Cl)c2)c([N+](=O)[O-])c1)N1CCN(Cc2ccccc2)CC1,?,?,?,?,3%,8.2µM*
COc1ccccc1N1CCN(C(=O)c2nn(-c3ccc(C)cc3)c(=O)n(C)c2=O)CC1,i,-11%,·,-8%,7%,·
COc1ccccc1CCNC(=O)c1ccc2c(c1)c(C)c(C)n2C,·,·,·,?,-31%,·
COc1ccc(NCC(=O)Nc2ccc(Cl)cc2C)c(OC)c1,i,?,16µM*,?,-64%,?
O=C1/C(=N\S(=O)(=O)c2cccs2)C([n+]2cccc(Cc3ccccc3)c2)=C([O-])c2ccccc21,?,?,5.8µM*,?,2.8µM*,5.2µM*
O=C(C1CCN(S(=O)(=O)c2cccc3nonc23)CC1)N1CCN(c2ccc(F)cc2)CC1,i,-25%,·,?,-19%,·
COc1ccc(C2=Nc3ccccc3NC(=O)C2N(CCc2ccccc2)C(=O)c2cccs2)cc1 (stereo unspecified),?,0%,?,?,8%,?
O=C(Nc1cccc(-c2nc3ccccc3[nH]2)c1)c1c(F)cccc1F,·,·,·,?,-32%,·
OCCNc1nc(Nc2cccc(O)c2)nc2ccccc12,i,-38%,0%,?,-2%,-11%
COc1cccc(CN(C)C(=O)c2cnn(-c3nccc(-c4ccc5c(c4)OCO5)n3)c2C)c1,i,·,·,·,·,·
O=C(c1cc2c(Cl)nc3ccccc3c2s1)N1CCCCC1,i,26%,·,?,-13%,·
Cn1cnc([N+](=O)[O-])c1S(=O)(=O)Oc1ccccc1,·,?,23µM*,?,-189%,?
C/C(=N\NC(=O)c1cc(-c2cccs2)nc2ccccc12)c1ccccn1,i,2.8µM*,?,?,-14%,?
Cc1c(Cl)cccc1N=Cc1ccc([N+](=O)[O-])s1,?,?,10µM*,?,-115%,13µM*
NS(=O)(=O)c1ccc(N2N=C(c3ccccc3)CC2c2ccccc2)cc1 (stereo unspecified),i,-25%,?,?,-104%,?
Cc1cc(SCC(=O)N/N=C/c2ccc(O)cc2O)nc2ccccc12,i,13µM*,?,-11%,-12%,?
